NOTCH ag: activates NOTCH signaling in reporter cells | NOTCH signaling luciferase reporter cells, luminescence | activation, % at 2.5 µM | 15,000 tested, 0.4% active; in the data active = activation above about 2.2%
TLR4 MyD88 blk: TLR4-MyD88 interaction inhibition; O00206; Cell-based TLR4-MyD88 binding inhibition assay; inhibition, % at 10 µM; 16,000 tested, 0.06% active; in the data active = inhibition above about 45%
S1P1 agonist: S1P1 (human) receptor agonism; P21453; S1P1 agonist cell-based reporter assay; activation, % at 4.5 µM; 16,000 tested, 1.5% active; in the data active = activation above about 80%
PME-1 Maybridge: inhibitors of human PME-1 in Maybridge library | AID 2291 | Q9Y570 | 16,000 tested, 0.5% active | recombinant PME-1, FP-Rh probe fluorescence polarization | inhibition, % at 9 µM; in the data active = inhibition above about 30%
Target sequence (Q9Y570 whole entry, looked up): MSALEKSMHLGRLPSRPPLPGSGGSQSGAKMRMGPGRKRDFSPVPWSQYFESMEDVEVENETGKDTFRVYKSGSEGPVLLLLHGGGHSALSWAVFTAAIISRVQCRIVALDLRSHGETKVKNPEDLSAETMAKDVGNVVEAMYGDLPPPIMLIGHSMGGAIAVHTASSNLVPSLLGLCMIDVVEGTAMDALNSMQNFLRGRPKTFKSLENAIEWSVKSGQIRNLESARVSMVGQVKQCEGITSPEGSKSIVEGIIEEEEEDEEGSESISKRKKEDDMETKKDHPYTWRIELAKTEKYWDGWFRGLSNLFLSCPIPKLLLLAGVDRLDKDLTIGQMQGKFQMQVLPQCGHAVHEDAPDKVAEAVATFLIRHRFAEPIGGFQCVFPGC
OPRK1 antag MB: blocks the human kappa opioid receptor, Maybridge compounds | OPRK1 cells, antagonist mode, fluorescence readout | AID 652031 | 16,000 tested, 0.4% active | inhibition, % at 9 µM | P41145; in the data active = inhibition above about 50%
* hit, by the source's call; · = no result given. Sampled rows, rich in hits. Any-hit rate of the full collection: about 2.6%.

SMILES	NOTCH ag	TLR4 MyD88 blk	S1P1 agonist	PME-1 Maybridge	OPRK1 antag MB
Cc1ccc(S(=O)(=O)C[C@H]2O[C@@H](n3cc(I)c(=O)[nH]c3=O)C[C@@H]2O)cc1	0.3	6.2	-0.3	5.3	15.2
O=C(O)CSCC(=O)N1CCN(Cc2c(F)cccc2Cl)CC1	0.2	6.3	-0.3	-1.1	-24.5
CCOC(=O)c1cc(N2C(=O)c3ccccc3C2=O)ccc1N1CCCCC1	0.0	2.9	-0.9	-3.4	-17.2
CN(C)C(=O)/C=C/c1ccccc1	0.2	1.4	-7.9	4.9	20.2
CCCCCC[n+]1ccccc1/C=C/c1ccc(N(C)C)cc1	-1.4	63.6*	113.2*	-17.2	71.5*
Cn1nc(C(F)(F)F)c(-c2ccccc2)c1N1C(=O)C2C3C=CC(C3)C2C1=O (stereo not given)	-0.4	6.1	86.0*	1.9	-36.1
C1=CC=CC(C2C=CC=CC=C2)C=C1	-0.1	2.3	-13.1	0.8	-13.9
O=C1NCCN1CCNS(=O)(=O)c1ccc(S(=O)(=O)c2ccccc2)s1	-1.0	16.5	83.5*	3.6	-0.2
CCOC(=O)C1CCN(C(=O)Nc2c(-c3ccccc3)noc2C)CC1	2.7*	-1.9	-6.4	-1.5	-1.0
O=C(Nc1ccccc1)Nc1nnc(C(F)(F)F)s1	0.1	-25.4	109.5*	5.0	32.3
COc1ccc(SCCc2nnc(-c3ccccc3)o2)cc1	-0.1	-0.1	10.2	0.7	3.5
O=C(CCn1cccc(C(F)(F)F)c1=O)Sc1ccc(Cl)cc1	-0.1	2.8	8.6	5.2	-5.6
COc1c(Cl)cc(Cl)cc1-c1csc(NC(=O)C(Cl)(Cl)Cl)n1	0.0	-7.9	88.9*	0.3	0.5
COc1ccc(C(=O)CSc2n[nH]c(=O)n2Cc2ccco2)cc1	2.2*	-1.3	3.3	2.5	-0.4
N#Cc1cccc(C#N)c1Oc1ccc(N)cc1	-0.9	-0.2	0.9	2.1	94.1*
O=C1NCCN1CCNS(=O)(=O)c1ccc2c(c1)CCO2	-0.7	4.0	-8.0	0.3	3.6
O=C(O)c1cc(Cl)c[nH]c1=O	-0.2	-8.0	5.6	8.5	0.3
COc1cc2ncnc(NNS(=O)(=O)c3cc(C)c(Cl)cc3C)c2cc1OC	-0.7	-4.6	1.3	31.9*	-3.7
O=[N+]([O-])c1c(Sc2ccc(Cl)cc2)ccc2nsnc12	-0.6	-25.8	-6.1	7.2	69.1*
COc1cc2c(cc1OC)C(C)N(C(=O)c1sc(-c3cnccn3)nc1C)CC2 (stereo not given)	0.1	-6.4	-24.4	9.7	1.2
NC(=O)c1cc2c(c([N+](=O)[O-])c1)-c1c(cc(C(N)=O)cc1[N+](=O)[O-])C2=O	-0.1	7.3	-8.5	37.8*	-7.3
CC(=O)OC1C[C@H](n2cc(C)c(=O)[nH]c2=O)O[C@@H]1COS(=O)(=O)c1ccc(C)cc1 (stereo not given in full)	3.0*	3.5	-14.7	-0.4	0.6
COc1ccc(-c2c(C#N)c(OC)nc3c2CCc2ccccc2-3)cc1	-0.1	2.5	1.8	0.7	-7.9
Cc1nn(C(=O)c2cc(C)n(-c3ccccc3)n2)c(C)c1Br	-0.6	-3.0	-8.6	41.3*	-15.7
CC1(C)CC(=O)c2c(SCCOC(=O)c3ccccc3Cl)sc(C#N)c2C1	-0.4	-17.5	97.3*	0.0	-14.0
SMILES	NOTCH ag	TLR4 MyD88 blk	S1P1 agonist	PME-1 Maybridge	OPRK1 antag MB
Cc1ccc(/C(O)=C/C(=O)C(=O)NNC(=O)c2cc(C)nc3ccccc23)cc1	-0.1	9.0	2.6	6.8	15.2
FC(F)(F)c1nnc(Nc2cccnc2)s1	4.5*	4.5	-8.4	3.6	16.4
O=S(=O)(Cc1ccc(F)cc1)Cc1noc(-c2ccc(F)cc2Cl)n1	2.3*	1.3	-5.6	1.2	-16.2
NC(=O)c1csc(-c2cccnc2)n1	-0.5	0.3	35.6	7.8	9.7
Cc1cc(/C=N\NC(=O)CCc2ccc(O)cc2)c2c(C)ccc(C(C)C)cc1-2	0.0	-4.7	-23.8	49.3*	-16.9
CC(C)(C)C(=O)OCc1nc(-c2cc(-c3ccccc3)no2)cs1	-0.7	·	20.8	-3.1	5.0
O=C(NC(=S)Nc1cccc(Cl)c1Cl)c1cccc([N+](=O)[O-])c1	0.1	4.2	-16.6	3.8	5.2
CC(=O)Nc1ccc(F)cc1NC=C(C#N)C#N	0.1	2.3	0.8	2.7	13.2
CC1C/C(=N\OC(=O)Nc2ccc(Cl)cc2)c2cc(Cl)ccc2S1(=O)=O (stereo not given)	-0.1	-1.2	1.5	-2.1	4.6
O=C(c1ccc(-c2cccs2)s1)N1CCN(C2c3ccccc3-c3ccccc32)CC1	-0.8	5.4	68.1	-10.5	18.2
COc1ccc(-c2nc3cc4c(cc3o2)Oc2ccccc2N4)cc1	0.3	29.1	56.9	5.7	79.2*
N#Cc1c(S/C=C(\O)c2cc3ccccc3o2)nc2c(c1C(F)(F)F)CCCC2	0.5	6.1	22.4	-1.9	77.0*
COC(=O)c1sccc1NS(=O)(=O)c1ccsc1C(=O)OC	0.5	-5.5	7.7	12.7	0.3
CCOC(=O)C1CCN(C(=O)c2sc(-c3ccccc3)nc2C)CC1	0.3	0.7	4.7	0.4	3.8
c1csc(C2Nc3ccccc3O2)c1 (stereo not given)	-0.6	-5.1	3.8	0.5	-1.9
CC1(C)OC(=O)C(=Cc2c[nH]c3ccccc23)C(=O)O1	-0.5	2.5	6.3	4.8	-1.3
O=C(Nc1cc(C(F)(F)F)ccc1N1CCc2ccccc2C1)c1cccs1	-0.1	-0.9	16.6	4.0	4.8
Cc1cc(NC(=O)c2cnc3ccccc3n2)on1	0.0	9.0	-2.8	4.5	16.3
CCN(CC)c1ccc(/C=C/c2ccc([N+](=O)[O-])cc2C#N)cc1	-0.1	7.4	104.0*	-2.0	68.8*
CC(=O)Nc1cccc(OCCOc2cccc(NC(C)=O)c2)c1	-0.2	2.5	10.3	-1.1	15.7
COc1ccc([N+](=O)[O-])c(S(=O)(=O)c2ccc(Cl)cc2)n1	-1.3	-8.0	104.0*	2.9	81.6*
O=C(CSc1nnc(-c2ccc(C(F)(F)F)cc2)o1)c1ccc(F)cc1	-0.3	4.7	-4.7	-2.4	8.8
Cc1ccc(NC(=O)NC(=O)c2c(-c3snnc3C)noc2C)cc1	-0.1	12.2	-16.9	-0.6	15.1
COc1ccc(Br)c(C(=O)/C(C#N)=N/Nc2ccc(F)cc2)c1	-0.8	0.7	57.6	36.8*	0.9
O=[N+]([O-])c1ccc(N/N=C2\CCOc3ccc(F)cc32)cc1	-0.3	-1.3	37.2	5.4	50.5*
SMILES	NOTCH ag	TLR4 MyD88 blk	S1P1 agonist	PME-1 Maybridge	OPRK1 antag MB
N#Cc1cccc(C#N)c1Oc1ccc(S(=O)(=O)Nc2ccccc2)cc1	·	-7.1	10.2	29.0	-3.7
Cc1ccc(NS(C)(=O)=O)cc1N=Cc1cccs1	-0.3	-4.8	-4.5	21.6	28.0
Nc1c(C(=O)N/N=C/c2ccc3c(c2)OCO3)sc2nnc(-c3ccccc3)c(-c3ccccc3)c12	-0.3	7.2	76.3	25.4	79.9*
Fc1ccc2c(c1)/C(=N\Nc1cc(C(F)(F)F)ccc1Cl)CCO2	-0.2	1.6	-26.1	-1.1	6.6
CSc1sc(C(=O)NC(=O)Nc2ccc(Cl)cc2)c2c1-c1nocc1CC2	1.4	-3.2	108.5*	8.3	68.1*
COc1ccc(S(=O)(=O)NNC(=O)c2cc(C)n(C(C)(C)C)n2)cc1OC	-0.8	-9.4	-0.7	7.0	-0.8
N#C/C(=C\Nc1ccc(OC(F)(F)F)cc1)C(=O)c1cccs1	0.1	2.2	42.8	-7.0	4.1
COc1cc2c(cc1OC)C(C)N(C(=O)c1sc3ccccc3c1Cl)CC2 (stereo not given)	-5.5	-13.2	-5.8	51.9*	0.9
CCC(=O)Nc1cc(F)ccc1C	-0.1	-7.3	-20.8	1.7	9.9
